Measurements as given in PubChem BioAssay (NCI).
This is part of a sample that, as a whole, favours compounds with a hit. Of some 83,000 tested, about 20% had one in any assay.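 Assay: single dose, 48 h. Readout: percent growth (0 = no net growth; negative = cell death). Active: <10.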 Activity calls are given as the source filed them.

Experiments:
Test in all cases: NCI-60 one-dose screen, 48 h (100 = growth as untreated, 0 = no growth, -100 = all killed)
NCI-H23 lung = conditions: 10 µM unless noted
NCI-H226 lung = conditions: 10 µM unless noted
DU-145 prostate = conditions: 10 µM unless noted
MDA-MB-231 breast = conditions: 10 µM unless noted
SF-268 CNS = conditions: 10 µM unless noted
M14 melanoma = conditions: 10 µM unless noted
HCT-15 colon = conditions: 10 µM
SNB-75 CNS = conditions: 10 µM unless noted
U251 CNS = conditions: 10 µM unless noted
PC-3 prostate = conditions: 10 µM unless noted
UACC-62 melanoma = conditions: 10 µM unless noted
OVCAR-8 ovarian = conditions: 10 µM unless noted
OVCAR-5 ovarian = conditions: 10 µM unless noted
SK-OV-3 ovarian = conditions: 10 µM unless noted
OVCAR-3 ovarian = conditions: 10 µM unless noted
NCI/ADR-RES ovarian = conditions: 10 µM unless noted
MDA-MB-435 melanoma = conditions: 10 µM unless noted
MCF7 breast = conditions: 10 µM unless noted
HCT-116 colon = conditions: 10 µM unless noted
KM12 colon = conditions: 10 µM unless noted

Measured: growth

O=[N+]([O-])c1cccc([As]=[As]c2cccc([N+](=O)[O-])c2)c1 (stereo not drawn)
active: NCI-H23 lung -36.4% | NCI-H226 lung -60.7% | DU-145 prostate -100% | MDA-MB-231 breast -91.8% | SF-268 CNS -92.1% | M14 melanoma -94.4% | HCT-15 colon -83.5% | SNB-75 CNS -100% | U251 CNS -96.1% | PC-3 prostate -84.8% | UACC-62 melanoma -97.6% | OVCAR-8 ovarian -70% | OVCAR-5 ovarian -85.2% | SK-OV-3 ovarian -100% | OVCAR-3 ovarian -96.1% | NCI/ADR-RES ovarian -1.16% | MDA-MB-435 melanoma -91.5% | MCF7 breast -53.6% | HCT-116 colon -89.3% | KM12 colon -92.7%

CC1(C)N=C(N)N=C(N)N1c1ccc(OCCCCNC(=O)c2ccc(S(=O)(=O)F)cc2)c(Cl)c1
inactive: NCI-H23 lung 68.1% | NCI-H226 lung 117% | DU-145 prostate 55% | MDA-MB-231 breast 105% | SF-268 CNS 40.7% | M14 melanoma 70.1% | HCT-15 colon 94.9% | SNB-75 CNS 87.7% | U251 CNS 57.2% | PC-3 prostate 23.4% | UACC-62 melanoma 44.1% | OVCAR-8 ovarian 32.7% | OVCAR-5 ovarian 56.2% | SK-OV-3 ovarian 101% | OVCAR-3 ovarian 119% | NCI/ADR-RES ovarian 109% | MDA-MB-435 melanoma 30.6% | MCF7 breast 34.7% | HCT-116 colon 25.6% | KM12 colon 66.5%

Nc1ccc(N)c2c1Oc1ccccc1O2
inactive: NCI-H23 lung 85.7% | NCI-H226 lung 84.5% | DU-145 prostate 94.3% | MDA-MB-231 breast 78.5% | SF-268 CNS 105% | M14 melanoma 101% | HCT-15 colon 105% | SNB-75 CNS 108% | U251 CNS 94.3% | PC-3 prostate 88% | UACC-62 melanoma 98.6% | OVCAR-8 ovarian 97.5% | OVCAR-5 ovarian 89% | SK-OV-3 ovarian 94.6% | OVCAR-3 ovarian 99% | NCI/ADR-RES ovarian 94.9% | MDA-MB-435 melanoma 109% | MCF7 breast 98% | HCT-116 colon 95.7% | KM12 colon 97.3%

CC(=O)Nc1ccc(C=C2C(=O)NC(=O)NC2=O)cc1
inactive: NCI-H23 lung 101% | NCI-H226 lung 101% | DU-145 prostate 124% | MDA-MB-231 breast 104% | SF-268 CNS 111% | M14 melanoma 106% | HCT-15 colon 103% | SNB-75 CNS 84.2% | U251 CNS 103% | PC-3 prostate 93.3% | UACC-62 melanoma 99.1% | OVCAR-8 ovarian 101% | OVCAR-5 ovarian 107% | SK-OV-3 ovarian 105% | OVCAR-3 ovarian 125% | NCI/ADR-RES ovarian 108% | MDA-MB-435 melanoma 101% | MCF7 breast 94% | HCT-116 colon 101% | KM12 colon 112%

C[CH2][Pb]([CH2]C)([CH2]C)[O]C(=O)COc1ccccc1
inactive: NCI-H226 lung 23.2% | MDA-MB-231 breast 20.1% | M14 melanoma 14.6% | HCT-15 colon 12.4% | PC-3 prostate 20.3% | UACC-62 melanoma 25.3%
active: NCI-H23 lung -6.75% | DU-145 prostate -6.43% | SF-268 CNS -10.1% | SNB-75 CNS 4.45% | U251 CNS -1.93% | OVCAR-8 ovarian 9.05% | OVCAR-5 ovarian -5.58% | SK-OV-3 ovarian 4.72% | OVCAR-3 ovarian -2.95% | NCI/ADR-RES ovarian 2.79% | MDA-MB-435 melanoma -31.9% | MCF7 breast 0.688% | HCT-116 colon 4.13% | KM12 colon 1.59%

Nc1nc(N)c(-c2ccc(Cl)c(Cl)c2)c(/C=C/c2ccc(S(=O)(=O)F)cc2)n1
inactive: NCI-H23 lung 106% | NCI-H226 lung 114% | DU-145 prostate 96.7% | MDA-MB-231 breast 104% | SF-268 CNS 97.4% | M14 melanoma 89.4% | HCT-15 colon 77.9% | SNB-75 CNS 78.4% | U251 CNS 89.1% | PC-3 prostate 65% | UACC-62 melanoma 79.1% | OVCAR-8 ovarian 81.6% | OVCAR-5 ovarian 80.8% | SK-OV-3 ovarian 97.2% | OVCAR-3 ovarian 95.4% | NCI/ADR-RES ovarian 105% | MDA-MB-435 melanoma 87.5% | MCF7 breast 73.5% | HCT-116 colon 77.7% | KM12 colon 86.8%

CC(C)Nc1ccc(Nc2ccccc2)cc1
inactive: NCI-H23 lung 31.3% | NCI-H226 lung 51.1% | DU-145 prostate 38.7% | MDA-MB-231 breast 25.5% | SF-268 CNS 32.8% | M14 melanoma 47.7% | HCT-15 colon 84.3% | SNB-75 CNS 29.8% | U251 CNS 12.5% | UACC-62 melanoma 65% | OVCAR-8 ovarian 28.1% | OVCAR-5 ovarian 65.1% | SK-OV-3 ovarian 27.7% | NCI/ADR-RES ovarian 74.8% | MDA-MB-435 melanoma 23% | MCF7 breast 32% | KM12 colon 27.6%
active: PC-3 prostate 9.1% | OVCAR-3 ovarian 7.43% | HCT-116 colon 9.97%

CCOc1ccc(C(O)CN(C)Cc2ccccc2)cc1Cl (stereo not drawn)
inactive: NCI-H23 lung 91.3% | NCI-H226 lung 92.1% | DU-145 prostate 103% | MDA-MB-231 breast 93.6% | SF-268 CNS 95.5% | M14 melanoma 96% | HCT-15 colon 106% | SNB-75 CNS 92.9% | U251 CNS 97.4% | PC-3 prostate 89.3% | UACC-62 melanoma 96.4% | OVCAR-8 ovarian 105% | OVCAR-5 ovarian 102% | SK-OV-3 ovarian 109% | OVCAR-3 ovarian 99.7% | NCI/ADR-RES ovarian 99.4% | MDA-MB-435 melanoma 103% | MCF7 breast 98.6% | HCT-116 colon 101% | KM12 colon 100%

C=CC(O)CN1CC1CC (stereo not drawn)
inactive: NCI-H23 lung 99% | NCI-H226 lung 105% | DU-145 prostate 108% | MDA-MB-231 breast 113% | SF-268 CNS 106% | M14 melanoma 96.5% | HCT-15 colon 102% | SNB-75 CNS 85.1% | U251 CNS 93.8% | PC-3 prostate 98.1% | UACC-62 melanoma 92.6% | OVCAR-8 ovarian 89.1% | OVCAR-5 ovarian 104% | SK-OV-3 ovarian 107% | OVCAR-3 ovarian 111% | NCI/ADR-RES ovarian 97.4% | MDA-MB-435 melanoma 99.1% | MCF7 breast 94.2% | HCT-116 colon 104% | KM12 colon 106%

CC(=O)[O][Hg][c]1nc2c(c(=O)n(C)c(=O)n2C)n1C
inactive: NCI-H23 lung 106% | NCI-H226 lung 108% | DU-145 prostate 107% | MDA-MB-231 breast 102% | SF-268 CNS 110% | M14 melanoma 101% | HCT-15 colon 107% | SNB-75 CNS 77.8% | U251 CNS 88.3% | PC-3 prostate 93.7% | UACC-62 melanoma 96.3% | OVCAR-8 ovarian 95.2% | OVCAR-5 ovarian 117% | SK-OV-3 ovarian 115% | OVCAR-3 ovarian 110% | NCI/ADR-RES ovarian 114% | MDA-MB-435 melanoma 92.4% | MCF7 breast 73.3% | HCT-116 colon 99.9% | KM12 colon 96.6%

C/C(=C\c1cc(C(F)(F)F)n(-c2ccc(N)cc2)n1)[C@@H]1C[C@@H]2O[C@]2(C)CCC[C@H](C)[C@H](O)[C@@H](C)C(=O)C(C)(C)[C@@H](O)CC(=O)O1
inactive: NCI-H23 lung 24.4% | NCI-H226 lung 38.9% | UACC-62 melanoma 26.8% | OVCAR-5 ovarian 14.7%
active: DU-145 prostate -23.9% | MDA-MB-231 breast 0.97% | SF-268 CNS 6.48% | M14 melanoma -14.3% | HCT-15 colon 9.88% | SNB-75 CNS -16.2% | U251 CNS 3.19% | PC-3 prostate 9.42% | OVCAR-8 ovarian 0.138% | SK-OV-3 ovarian 2.26% | OVCAR-3 ovarian -0.038% | NCI/ADR-RES ovarian 7.67% | MDA-MB-435 melanoma -22.6% | MCF7 breast 7.93% | HCT-116 colon 5.82% | KM12 colon 5.68%

CSc1ccccc1NP1(=O)OCC(C)([N+](=O)[O-])CO1 (stereo not drawn)
inactive: NCI-H23 lung 106% | NCI-H226 lung 98.4% | DU-145 prostate 109% | MDA-MB-231 breast 105% | SF-268 CNS 105% | M14 melanoma 101% | HCT-15 colon 93.1% | SNB-75 CNS 86% | U251 CNS 95.8% | PC-3 prostate 98% | UACC-62 melanoma 101% | OVCAR-8 ovarian 98% | OVCAR-5 ovarian 93.7% | SK-OV-3 ovarian 98.2% | OVCAR-3 ovarian 107% | NCI/ADR-RES ovarian 109% | MDA-MB-435 melanoma 107% | MCF7 breast 98.1% | HCT-116 colon 98% | KM12 colon 104%

CCOC(=O)Nc1cc(Cl)c([N+](=O)[O-])c(NC(=O)OCC)n1
inactive: NCI-H23 lung 87.8% | NCI-H226 lung 100% | DU-145 prostate 107% | MDA-MB-231 breast 108% | SF-268 CNS 75.2% | M14 melanoma 84.8% | SNB-75 CNS 97.3% | U251 CNS 102% | PC-3 prostate 92.2% | UACC-62 melanoma 82.6% | OVCAR-8 ovarian 64.6% | OVCAR-5 ovarian 104% | SK-OV-3 ovarian 103% | OVCAR-3 ovarian 103% | NCI/ADR-RES ovarian 102% | MDA-MB-435 melanoma 65.4% | MCF7 breast 51.4% | HCT-116 colon 53.5% | KM12 colon 71.3%

NS(=O)(=O)c1nc[nH]c1[N+](=O)[O-]
inactive: NCI-H23 lung 99.8% | NCI-H226 lung 99.4% | DU-145 prostate 111% | MDA-MB-231 breast 102% | SF-268 CNS 103% | M14 melanoma 102% | HCT-15 colon 101% | SNB-75 CNS 92.1% | U251 CNS 119% | PC-3 prostate 86.5% | UACC-62 melanoma 102% | OVCAR-8 ovarian 105% | OVCAR-5 ovarian 96.7% | SK-OV-3 ovarian 101% | OVCAR-3 ovarian 115% | NCI/ADR-RES ovarian 102% | MDA-MB-435 melanoma 115% | MCF7 breast 94.9% | HCT-116 colon 104% | KM12 colon 103%

CCOCC1(CCc2ccccc2)C(=O)NC(=S)NC1=O
inactive: NCI-H23 lung 94% | NCI-H226 lung 106% | DU-145 prostate 109% | MDA-MB-231 breast 100% | SF-268 CNS 102% | M14 melanoma 105% | HCT-15 colon 107% | SNB-75 CNS 100% | U251 CNS 101% | PC-3 prostate 104% | UACC-62 melanoma 104% | OVCAR-8 ovarian 107% | OVCAR-5 ovarian 107% | SK-OV-3 ovarian 112% | OVCAR-3 ovarian 117% | NCI/ADR-RES ovarian 105% | MDA-MB-435 melanoma 108% | MCF7 breast 103% | HCT-116 colon 101% | KM12 colon 110%

CC[CH2][Pb]([CH2]CC)([CH2]CC)[O]C(=O)C(F)(F)F
active: NCI-H23 lung -46.4% | NCI-H226 lung -61.6% | DU-145 prostate -100% | MDA-MB-231 breast -50.3% | SF-268 CNS -82.3% | M14 melanoma -91.6% | HCT-15 colon -88.2% | SNB-75 CNS -99.9% | U251 CNS -87.4% | UACC-62 melanoma -83.2% | OVCAR-8 ovarian -69.4% | OVCAR-5 ovarian -99% | SK-OV-3 ovarian -74.6% | OVCAR-3 ovarian -95.4% | NCI/ADR-RES ovarian -36.6% | MDA-MB-435 melanoma -97.1% | MCF7 breast -79.7% | HCT-116 colon -95% | KM12 colon -88.2%
